Measurements: PubChem BioAssay (EPA / NIEHS)
Where “and” joins values, the source holds several entries; their conditions need not be identical. Equal entries are not always repeated. Inconclusive results are not listed. Calls of active or inactive are those of the source. Rule for the calls: active = hit-call score of the fitted dose curve at least 0.9, where 1 is the maximum; inconclusive = response in the unintended direction; inactive = score below 0.9.

Key:
[1] = ATG_XTT_Cytotoxicity: Cytotoxicity Assessment in the Attagene TRANS-FACTORIAL HepG2 Assay (AID 2283584)
Summary of the method: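 HepG2 cells transiently transfected with GAL4-UAS multiple reporter units, dosed 24 h; cytotoxicity read by XTT as loss of signal versus DMSO baseline.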

[2] = TOX21_p53_BLA_p2_viability: Viability Assessment in the Tox21 HCT-116 p53 Agonism Beta-lactamase Assay, Phase 2 (AID 2283591);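 note: compound exposure lasted 16 h at 37 °C; actives lower the ATP signal meaning cytotoxicity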
Summary of the method: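 HCT116 p53-bla cells, 4000/well, dosed after 5 h plating (217-fold dilution of DMSO stocks) and incubated 16 h at 37C. Viability taken as cellular ATP by CellTiter-Glo luminescence after 30 min RT; signal loss marks cytotoxicity.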

[3] = target: Cellular tumor antigen p53 (Homo sapiens) (UniProt P04637); assay: TOX21_p53_BLA_p2_ratio: Tox21 HCT-116 p53 Agonism Beta-lactamase Assay, Ratio, Phase 2 (AID 2283592)
Summary of the method: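 HCT-116 cells with p53-responsive beta-lactamase reporter, 4000 cells/well, preincubated 5 h, then compound in DMSO (217-fold dilution) for 16 h at 37C. CCF4-AM substrate 2 h at room temperature; 460/530 nm emission ratio fitted upward versus DMSO.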

[4] = TOX21_p53_BLA_p3_viability: Viability Assessment in the Tox21 HCT-116 p53 Agonism Beta-lactamase Assay, Phase 3 (AID 2283593);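 note: cells exposed to compound for 16 h before reading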
Summary of the method: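 HCT116 cells, 4000/well, dosed 5 h after plating by pin transfer (217-fold dilution from DMSO stock) and incubated 16 h at 37C, 5% CO2. Viability read as ATP luminescence with CellTiter-Glo after 30 min at room temperature.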

[5] = TOX21_p53_BLA_p4_viability: Viability Assessment in the Tox21 HCT-116 p53 Agonism Beta-lactamase Assay, Phase 4 (AID 2283597);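 note: hits lower the luminescence signal meaning cytotoxicity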
Summary of the method: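 HCT-116 p53-bla cells, 4000/well, dosed after 5 h attachment and incubated 16 h at 37 °C, 5% CO2. Viability from CellTiter-Glo ATP luminescence after 30 min at room temperature, taken after the beta-lactamase read; loss of signal indicates cytotoxicity.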

[6] = target: Cellular tumor antigen p53 (Homo sapiens) (UniProt P04637); assay: TOX21_p53_BLA_p5_ratio: Tox21 HCT-116 p53 Agonism Beta-lactamase Assay, Ratio, Phase 5 (AID 2283599)
Summary of the method: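 HCT-116 p53-bla cells (4000/well) plated 5 h, dosed with compound (217-fold DMSO dilution) for 16 h at 37 C; CCF4-AM substrate 2 h at room temperature. Activity is the 460/530 nm emission ratio (405 nm excitation), fitted in gain-of-signal direction versus DMSO.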

[7] = TOX21_p53_BLA_p5_viability: Viability Assessment in the Tox21 HCT-116 p53 Agonism Beta-lactamase Assay, Phase 5 (AID 2283600)
Summary of the method: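 HCT-116 p53 beta-lactamase reporter cells, 4000/well, were exposed to compound (pin transfer, 217-fold dilution) for 16 hours at 37C. Cellular ATP was read by CellTiter-Glo luminescence after 30 min at room temperature.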

[8] = target: Cellular tumor antigen p53 (Homo sapiens) (UniProt P04637); assay: TOX21_p53_BLA_p3_ratio: Tox21 HCT-116 p53 Agonism Beta-lactamase Assay, Ratio, Phase 3 (AID 2283596)
Summary of the method: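 HCT116 p53-bla cells (4000/well) given compound in DMSO (217-fold dilution) after 5 h, incubated 16 h at 37C. CCF4-AM substrate 2 h at room temperature; 460/530 nm emission ratio, gain fitted against DMSO.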

[9] = target: Cellular tumor antigen p53 (Homo sapiens) (UniProt P04637); assay: TOX21_p53_BLA_p4_ratio: Tox21 HCT-116 p53 Agonism Beta-lactamase Assay, Ratio, Phase 4 (AID 2283601)
Summary of the method: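 HCT-116 p53 beta-lactamase reporter cells (4000/well) preincubated 5 h, then compound (217-fold dilution of DMSO stock) for 16 h at 37C. CCF4-AM substrate added 2 h at room temperature; 460/530 nm emission ratio fitted upward versus DMSO.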

Measured: AC50

Chain of Cellular tumor antigen p53 (Homo sapiens) (P04637 whole entry, looked up): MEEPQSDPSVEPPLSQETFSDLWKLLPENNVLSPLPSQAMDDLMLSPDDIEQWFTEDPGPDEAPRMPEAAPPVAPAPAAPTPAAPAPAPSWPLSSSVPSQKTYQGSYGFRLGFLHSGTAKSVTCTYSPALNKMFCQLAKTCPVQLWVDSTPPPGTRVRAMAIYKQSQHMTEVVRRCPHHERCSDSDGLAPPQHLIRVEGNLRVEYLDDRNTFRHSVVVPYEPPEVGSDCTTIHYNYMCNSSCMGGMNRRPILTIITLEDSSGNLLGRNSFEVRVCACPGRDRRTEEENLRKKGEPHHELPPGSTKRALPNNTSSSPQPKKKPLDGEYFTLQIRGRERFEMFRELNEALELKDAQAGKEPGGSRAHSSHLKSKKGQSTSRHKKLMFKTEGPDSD

CC(C)C(OC(=O)c1ccccc1)C(C)(C)COC(=O)c1ccccc1 (stereo unspecified)
not listed: [8] | [9]
inactive: all other assays above

O=C1OC(=O)c2c(Cl)c(Cl)c(Cl)c(Cl)c21
not listed: [6]
inactive: all other assays above

CC(CN=Cc1ccccc1O)N=Cc1ccccc1O (stereo unspecified)
not listed: [5] | [7] | [9]
inactive: all other assays above

CCC1(c2ccccc2)C(=O)NCNC1=O
not listed: [6]
inactive: all other assays above

CCOC(=O)C1OC1c1ccccc1 (stereo unspecified)
not listed: [5]
inactive: all other assays above

CCCCCCOC(=O)C(C)C
not listed: [5] | [7]
inactive: all other assays above

CCOCCOCCOCC
inactive: [1] | [2] | [3] | [4] | [6]

NC1CCCCC1N (stereo unspecified)
not listed: [8]
inactive: all other assays above

Cc1cc(C)nc(NS(=O)(=O)c2ccc(N)cc2)n1
not listed: [6]
inactive: all other assays above

COc1ccc(CCC(C)=O)cc1
not listed: [5] | [7]
inactive: all other assays above

O=C(O)CNc1ccccc1
not listed: [5]
inactive: all other assays above

CC1(C)O[C@@H]2C[C@H]3[C@@H]4CCC5=CC(=O)C=C[C@]5(C)[C@@]4(F)[C@@H](O)C[C@]3(C)[C@]2(C(=O)CO)O1
inactive: all assays above

CCC(C)S (stereo unspecified)
inactive: [1] | [2] | [3] | [4] | [7]

[Cl][Au]([Cl])[Cl]
inactive: [1] | [6] | [7]
active: [2] 45.6 µM | [3] 74.1 µM | [4] 75.1 µM | [5] 70.7 µM | [9] 37.8 µM

Cc1c(OCC(F)(F)F)ccnc1CS(=O)c1nc2ccccc2[nH]1 (stereo unspecified)
inactive: all assays above

C=C(C)C(=O)OCCOCCOCCOC(=O)C(=C)C
not listed: [5]
inactive: all other assays above

CCCCCCCCCC(C)C=O (stereo unspecified)
inactive: all assays above

OCCOCCN1CCN(C2=Nc3ccccc3Sc3ccccc32)CC1
inactive: all assays above

Brc1ccc(Br)c(Br)c1
not listed: [6]
inactive: all other assays above

COc1ccc(CCN2CCC(Nc3nc4ccccc4n3Cc3ccc(F)cc3)CC2)cc1
active: [2] 15.2 µM and 38.9 µM | [3] 31.1 µM and 43.8 µM | [8] 37.5 µM | [5] 14.4 µM and 23 µM | [6] 38.8 µM and 42.9 µM | [7] 25.7 µM and 40.5 µM | [9] 32.5 µM and 43.3 µM
inactive: [1]

COC(=O)c1ccc(OC)cc1
not listed: [7]
inactive: all other assays above
